# Data reported in PubChem BioAssay (NCI).
# Compounds without any hit were thinned out: in the full panel of roughly 83,000, 20% have a hit.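 Activity criterion: percent growth below 10, measured after cells in 96-well plates were exposed to a single compound concentration for 48 hours.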 A number with no mark means an inactive call. Activity calls are given as the source filed them.
# How the values were obtained:
# Assay in all cases: NCI-60 one-dose screen, 48 h (100 = growth as untreated, 0 = no growth, -100 = all killed)
# Conditions in all cases: 10 µM
# NCI-H23 lung = system: NCI-H23 lung
# NCI-H226 lung = system: NCI-H226 lung
# NCI-H460 lung = system: NCI-H460 lung
# NCI-H522 lung = system: NCI-H522 lung
# A549/ATCC NSCLC = system: A549/ATCC NSCLC
# 786-0 renal = system: 786-0 renal
# COLO 205 colon = system: COLO 205 colon
# HOP-92 NSCLC = system: HOP-92 NSCLC
Structure (SMILES),growth (NCI-H23 lung),growth (NCI-H226 lung),growth (NCI-H460 lung),growth (NCI-H522 lung),growth (A549/ATCC NSCLC),growth (786-0 renal),growth (COLO 205 colon),growth (HOP-92 NSCLC)
COc1cc2c3c(n(C4CCNCC4)c(=O)c2cc1OC)-c1cc2c(cc1C3=O)OCO2,-59.4% (active),-43.8% (active),-66.2% (active),-44.3% (active),-53.7% (active),-60% (active),-83% (active),–
CCCCCC(=O)O[C@]1(C(C)=O)CCC2C3CCC4=CC(=O)CC[C@]4(C)C3CC[C@@]21C (stereo not given in full),22.1%,52.7%,15.2%,–,27.9%,40.3%,–,–
Nc1ccccc1NC(=O)c1ccc(CCCC(=O)Nc2ccc(C3CC3N)cc2)cc1 (stereo not given),37.2%,27.5%,40.4%,-34.4% (active),34.8%,38.8%,-5.7% (active),–
C[C@@H](O)[C@H]1C(=O)N2C(C(=O)O)=C(SC3CN[C@H](C(=O)N(C)C)C3)[C@H](C)[C@H]12 (stereo not given in full),97.2%,99.2%,102%,–,96.6%,103%,113%,–
CC1/C=C/C=C/C=C/C=C/C=C/C=C/C=C/C(O[C@@H]2O[C@H](C)[C@H](O)[C@@H](O)[C@@H]2N)CC(O)C(C(=O)O)C(O)CC(=O)CC(O)CC(O)CC(O)CC(=O)CCCC(=O)CC(=O)OC1C(C)CC(C)C(O)CC(=O)c1ccc(N)cc1 (stereo not given in full),-96.5% (active),-93% (active),–,–,-100% (active),-94% (active),-83.2% (active),-88.2% (active)
CN(C)CCCN1c2ccccc2CCc2ccc(Cl)cc21,71.2%,85.7%,79.4%,–,72.4%,71.3%,-11.9% (active),–
CC(C)[N+]1(C)C2CC[C@@H]1CC(OC(=O)C(CO)c1ccccc1)C2 (stereo not given in full),92%,103%,–,–,92.3%,103%,113%,–
Cn1c2ccccc2c2c3[nH][nH]c(=O)c3c3c4ccccc4[nH]c3c21,19.2%,65.8%,-28.2% (active),4.72% (active),56.9%,23%,59%,–
CCOC(=O)CSc1nc(-c2cc(OC)ccc2OC)cc(-c2ccc(OC)cc2)c1C#N,87%,86.4%,66.6%,55.8%,61.6%,71.9%,101%,–
c1cnc2[nH]cc(-c3nc(-c4ccsc4)cs3)c2c1,80.2%,74.4%,109%,79.4%,84.7%,107%,117%,–
CCOC(=O)c1sc2ncnc(Nc3ccc4c(cnn4C(=O)Nc4ccccc4)c3)c2c1C,60.6%,109%,49.2%,64.5%,56.7%,-2.26% (active),70.1%,–
